We go through 39 compounds from PubChem BioAssay (NCI).

About 83,000 compounds went through this panel and 20% of them were active in at least one assay; those are over-represented in the sample as a whole.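 Results are percent growth after 48 hours of single-concentration exposure. 100 means growth as in untreated cells, lower positive values show inhibition; negative values down to -100 show cell death.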 The source made the active and inactive calls. Rule for the calls: active = growth percent below 10; inactive = the rest.

For the assay, the system named is K-562 leukemia. Put plainly: NCI-60 one-dose screen, 48 h (100 = growth as untreated, 0 = no growth, -100 = all killed). As to conditions: 10 µM unless noted.
As for `O=C1/C(=C/c2ccccc2)SC(=Nc2ccccc2)N1Nc1ccccc1`, the growth was 4.55% (active). With `COc1cnc2c(c1)C(=O)c1c-2n(CCCNC(C)C)c(=O)c2cc(Cl)ccc12`, the growth was -80% (active). The same measure for `CCSCC1CC(O)(c2ccccc2)C(c2ccccc2)C(c2ccc(F)cc2)O1` (centres undefined): 7.77% (active); for `CN1C(=O)C(C2=NNC(c3ccccc3C(=O)O)C2)C(=O)N(C)C1=O` (centres undefined): 94.1% (inactive); for `NC(N)=NC1CCCCC1`: 93.5% (inactive). For `COc1ccc(C(=O)OC2C(OC3C(O)COC(O[C@H]4C[C@H]5[C@@H]6CC=C7C[C@@H](O)CC[C@]7(C)[C@H]6CC[C@]5(C)[C@H]4[C@H](C)C(=O)CCC(C)C)C3OC(C)=O)OCC(O)C2O)cc1` (some centres undefined) the value was -50.3% (active). The same measure for `CC(C)(C)c1ccc(OC(=O)Nc2ccccc2)cc1`: 88% (inactive). On to `CN1C2CCC1/C(=C\c1ccc(F)cc1)C(=O)/C2=C/c1ccc(F)cc1`, for which the growth was 16.2% (inactive). The same measure for `CCCCOC(=O)c1cc(O)c(O)c(O)c1`: 66.3% (inactive); for `CCOC(=O)C1OC2(CCCC2)OC1C(=O)OCC` (centres undefined): 112% (inactive); for `O=C(Nc1cccc(-n2ccc3c(NC(=O)c4ccccc4)nccc32)c1)c1ccc(N2CCOCC2)c(C(F)(F)F)c1`: 5.25% (active). For `CCN(CC)CCCC(C)Nc1c(-c2ccccc2)cnc2cc(Cl)ccc12` (centres undefined) the value was 13.3% (inactive); for `O=C1C=CN2C(=O)CC=CC2[C@@H]1O` (some centres undefined), 109% (inactive); for `CC(=O)O[C@@H]1CC2C(C)(C)CCCC2(C)C2=C1C(=O)C(C(C)C)=CC2=O` (some centres undefined), 6.8% (active).

`O=C(Nc1ccc(-n2ccc3c(NC(=O)c4ccccc4)nccc32)cc1)c1ccc(N2CCOCC2)c(C(F)(F)F)c1`: the growth was 17.4% (inactive). For the compound `COc1cc(/C=C/c2cc(/C=C/c3ccc(O)c(OC)c3)n(C(=O)Nc3ccc(F)c(Cl)c3)n2)ccc1O`, the growth is -3.9% (active). The same measure for `COc1cc(OC)c2sc(-c3ccc(-n4cncc4-c4ccc(OC)c(N)c4)cc3)nc2c1`: 54.7% (inactive); for `COc1ccc(C2=NNC(c3ccc(Oc4nc5c(c(=O)n(C)c(=O)n5C)n4C)c(OC)c3)C2)cc1` (centres undefined): 112% (inactive); for `NS(=O)(=O)c1ccc(CCn2c(SCC(=O)N/N=C/c3cccnc3)nc3ccccc3c2=O)cc1`: 61% (inactive). For `O=C(NNC(=O)c1cccc(Cl)c1)c1ccccc1` the value was 114% (inactive); for `N=c1nc(N2CCCCC2)cc(N)n1O`, 116% (inactive); for `Cc1ccc(C)c(NC(=O)c2sc3c(=O)[nH]cnc3c2C)c1`, 29.6% (inactive). For `C=CCOC(=O)C1=C(C)NC2=C(C(=O)CCC2)C1c1ccc(F)cc1` (centres undefined) the value was 96.3% (inactive); for `COc1ccc(-c2cnc(-c3ccncc3-c3cccc(OC)c3)o2)cc1`, 7.13% (active).

As to `O=C(Nc1ccncc1)C(=O)c1cn(S(=O)(=O)c2cccc(Cl)c2F)c2ccccc12`, the growth is 23.9% (inactive). Regarding `Cc1ccccc1Nc1n[nH]c(Cc2ccccc2)n1`, the growth was 72% (inactive). For `Oc1ccccc1-c1nnc(COc2ccc(Cl)cc2Cl)o1` the value was 44.5% (inactive).

Regarding `CS(=O)(=O)c1ccc(C(=O)N/N=C/c2ccccc2O)cc1`, the growth was 40.5% (inactive).

Take `CCCCCCCCCCCCCCCCCC(=O)OCCCCCCCCCCCCC`: the growth was 119% (inactive).

As to `COc1cc(C2CC(c3ccc(C)cc3)=NN2C=O)ccc1Oc1nc2c(c(=O)n(C)c(=O)n2C)n1C` (centres undefined), the growth was 88.3% (inactive).

Turning to `COc1cc(C2CC(c3ccccc3)=NN2C=O)ccc1Oc1ccnc2cc(Cl)ccc12` (centres undefined), the growth is 51.1% (inactive). For `NC(N)=N/N=C/c1ccc(Cl)cc1` the value was 14% (inactive); for `O=c1c2cc(Cl)ccc2oc2ccc(OCCCCCN3CCCCC3)cc12`, 2.44% (active).

On to `COc1cc(Cl)cc(-c2nn(C(=O)NCCN3CCOCC3)cc2-c2ccncc2)c1`, for which the growth was 28.1% (inactive). The same measure for `COc1ccc2nc3ccccc3c(NCc3ccc(Cl)cc3)c2c1`: -30.2% (active). The same measure for `CN1C(=O)N(C)C2C1NN=c1s/c(=C\c3ccc(C(F)(F)F)cc3)c(=O)n12` (centres undefined): 10.6% (inactive). The same measure for `C=C1C(=O)O[C@H]2[C@H]1CC/C(COC(=O)NCc1cn(C)c3ccccc13)=C\CC[C@@]1(C)O[C@@H]21`: -16.5% (active).

Take `c1csc(-c2cnc3nonc3n2)c1`: the growth is 67.4% (inactive). Turning to `Nc1nc(NC2CC2)cc(-c2cccc(Cl)c2Cl)n1`, the growth is 18.9% (inactive).
